A short description of assay [1]: ATG_TAL_CIS: Attagene CIS-FACTORIAL HepG2 Assay for human TAL Basal Promoter (AID 2282966; active means hit-call score of the fitted dose curve at least 0.9, where 1 is the maximum; inactive means score below 0.9;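 further: background control endpoint measuring basal TAL promoter reporter mRNA not a specific factor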). Conditions: HepG2 Attagene cis-factorial TAL promoter reporter; actives raise or lower the signal. An outline of the steps: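 Steps: transfect HepG2 with multiple reporter transcription units; dose 24 h; isolate RNA, reverse-transcribe, PCR-amplify, label with 6-FAM, digest with HpaI; resolve by capillary electrophoresis. Bidirectional fitting against DMSO baseline.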

Assay [2] in a line: ATG_TGFb_CIS: Attagene CIS-FACTORIAL HepG2 Assay for human Transforming Growth Factor (TGF) (AID 2282967; active means hit-call score of the fitted dose curve at least 0.9, where 1 is the maximum; inactive means score below 0.9). Conditions: HepG2 Attagene CIS TGFb reporter, mRNA transcription; actives raise or lower the signal. The essentials: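 Transient MRTU transfection of HepG2 (FuGene 6). Dose 24 h. TriZol RNA, oligo(dT) RT, PCR, 6-FAM primer extension, HpaI cut, CE. Bidirectional fit, DMSO = baseline.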

Assay [3] concerns the target Nuclear receptor subfamily 1 group I member 3 (Homo sapiens) (UniProt Q14994). As to the kind of experiment: ATG_CAR_TRANS: Attagene TRANS-FACTORIAL HepG2 Assay for human Constitutive Androstane Receptor (CAR) (AID 2282969).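 Further: activators raise reporter mRNA above DMSO so AC50 marks induction.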 The following applies: HepG2 Attagene TRANS-FACTORIAL CAR reporter. An outline of the steps:
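HepG2 cells transiently transfected with GAL4-UAS reporter units; TRANS format reads activity of exogenous chimeric NR-Gal4 protein. After 24 h dosing, reporter mRNA quantified by RT-PCR, 6-FAM labelling and capillary electrophoresis; gain of signal fitted against DMSO.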

The target of assay [4] is Estrogen receptor (Homo sapiens) (UniProt P03372). The assay can be described thus: ATG_ERa_TRANS: Attagene TRANS-FACTORIAL HepG2 Assay for human Estrogen Receptor alpha (ERa) (AID 2282970). The following applies: HepG2 Attagene TRANS ERa GAL4 reporter, mRNA. An outline of the steps: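 Multiplexed cell-based reporter format in HepG2: chimeric ERa-Gal4 protein drives GAL4-UAS reporter transcription. Fluorescent reporter mRNA quantified by capillary electrophoresis 24 hours after dosing; endpoint fitted as signal gain against DMSO.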

In assay [5] the target is X-box-binding protein 1 (Homo sapiens) (UniProt P17861). As to the kind of experiment: ATG_Xbp1_CIS: Attagene CIS-FACTORIAL HepG2 Assay for human X-box Binding Protein 1 (XBP1) (AID 2282972; active means hit-call score of the fitted dose curve at least 0.9, where 1 is the maximum; inactive means score below 0.9). Conditions: HepG2 XBP1 cis-element reporter, Attagene multiplex; actives raise or lower the signal. An outline of the steps: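 HepG2 cells transiently transfected with multiple cis-element reporter units report endogenous TF activity; 24 h exposure, then reporter mRNA measured by RT-PCR, 6-FAM labelling, HpaI digestion and capillary electrophoresis. Bidirectional fitting versus DMSO.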
X-box-binding protein 1 (Homo sapiens), sequence (P17861 whole entry, looked up): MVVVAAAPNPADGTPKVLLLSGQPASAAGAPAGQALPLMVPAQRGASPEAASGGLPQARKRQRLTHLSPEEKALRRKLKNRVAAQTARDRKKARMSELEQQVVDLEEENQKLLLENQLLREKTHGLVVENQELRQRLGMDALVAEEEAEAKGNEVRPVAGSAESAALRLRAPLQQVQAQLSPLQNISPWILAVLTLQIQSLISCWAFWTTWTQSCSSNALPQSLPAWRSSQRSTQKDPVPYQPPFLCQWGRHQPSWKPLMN

For assay [6], the target named is Glucocorticoid receptor (Homo sapiens) (UniProt P04150). The assay can be described thus: ATG_GR_TRANS: Attagene TRANS-FACTORIAL HepG2 Assay for human Glucocorticoid Receptor (GR) (AID 2282978).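 Further: activators score as hits since higher reporter transcript over DMSO is fitted.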 Conditions: HepG2 Attagene TRANS GR reporter, mRNA transcription. The essentials:
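Fluorescent capillary-electrophoresis quantitation of reporter mRNA is the readout, taken 24 h after dosing human HepG2 cells carrying transiently transfected GAL4-UAS reporter units activated by chimeric NR-GAL4 fusions; activity scored as induction over DMSO.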

Assay [7] addresses Oxysterols receptor LXR-alpha (Homo sapiens) (UniProt Q13133). The assay can be described thus: ATG_LXRa_TRANS: Attagene TRANS-FACTORIAL HepG2 Assay for human Liver X Receptor alpha (LXRa) (AID 2282980). The following applies: HepG2 Attagene TRANS reporter, LXRa transactivation. An outline of the steps: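 In this multiplexed TRANS system, compounds act on HepG2 cells carrying GAL4-UAS reporter units and a receptor-GAL4 fusion for 24 h. Induced reporter RNA is amplified, fluorescently labelled and sized by capillary electrophoresis, with DMSO as baseline.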

Assay [8] concerns the target Oxysterols receptor LXR-beta (Homo sapiens) (UniProt P55055). The assay can be described thus: ATG_LXRb_TRANS: Attagene TRANS-FACTORIAL HepG2 Assay for human Liver X Receptor beta (LXRb) (AID 2282981). The following applies: HepG2 Attagene TRANS GAL4-LXRb reporter, mRNA. The essentials: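 Gain-of-signal mRNA reporter endpoint, DMSO as negative control. Transiently transfected HepG2 cells carrying the NR-Gal4 chimera and GAL4-UAS reporter units were treated 24 h; transcripts quantified by RT-PCR and capillary electrophoresis fluorescence.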

For assay [9], the target named is Hepatocyte nuclear factor 4-alpha (Homo sapiens) (UniProt P41235). The assay can be described thus: ATG_HNF4a_TRANS: Attagene TRANS-FACTORIAL HepG2 Assay for human Hepatocyte Nuclear Factor 4 alpha (HNF4a) (AID 2282982). The following applies: HepG2 HNF4a transactivation reporter, mRNA readout. An outline of the steps: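 Gain-of-signal mRNA induction, relative to DMSO vehicle, was read after 24 h compound treatment of HepG2 cells bearing transfected GAL4-UAS reporters. Detection used RT-PCR, 6-FAM primer extension and capillary electrophoresis.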
Hepatocyte nuclear factor 4-alpha (Homo sapiens), sequence (P41235 whole entry, looked up, the tested form may be a part): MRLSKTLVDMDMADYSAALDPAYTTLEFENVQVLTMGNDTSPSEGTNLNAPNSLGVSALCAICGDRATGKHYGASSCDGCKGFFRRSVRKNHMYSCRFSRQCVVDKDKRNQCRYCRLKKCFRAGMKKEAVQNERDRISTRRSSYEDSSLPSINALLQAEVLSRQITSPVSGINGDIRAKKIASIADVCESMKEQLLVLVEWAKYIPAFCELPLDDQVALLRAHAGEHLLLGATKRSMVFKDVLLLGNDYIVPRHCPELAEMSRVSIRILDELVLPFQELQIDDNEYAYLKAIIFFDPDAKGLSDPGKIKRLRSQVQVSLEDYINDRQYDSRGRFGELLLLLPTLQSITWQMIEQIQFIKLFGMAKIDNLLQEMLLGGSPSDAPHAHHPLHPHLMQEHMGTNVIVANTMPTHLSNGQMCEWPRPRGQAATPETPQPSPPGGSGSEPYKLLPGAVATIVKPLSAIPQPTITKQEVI

Assay [10] is described as follows: ATG_M_06_TRANS: Attagene TRANS-FACTORIAL HepG2 Assay for M06 Transcription Factor (Internal Marker) (AID 2282983).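 On AC50: potency for rise in reporter mRNA above DMSO baseline.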 The following applies: HepG2 Attagene TRANS M06 internal marker reporter. An outline of the steps:
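Internal-marker background readout from a multiplexed TRANS reporter system in HepG2; 24 h dosing; mRNA induction quantified by RT-PCR plus capillary electrophoresis fluorescence; DMSO as negative control and baseline.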

The nature of assay [11]: ATG_M_32_TRANS: Attagene TRANS-FACTORIAL HepG2 Assay for M32 Transcription Factor (Internal Marker) (AID 2282984). The following applies: HepG2 Attagene TRANS M32 internal marker reporter. The essentials: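 Capillary electrophoresis of 6-FAM-labelled reporter fragments gives the signal; data fitted for gain over DMSO negative control. Source: HepG2 cells bearing transient multiple reporter transcription units, 24 h exposure.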

Assay [12] addresses Nuclear receptor subfamily 4 group A member 2 (Homo sapiens) (UniProt P43354). The assay can be described thus: ATG_NURR1_TRANS: Attagene TRANS-FACTORIAL HepG2 Assay for human Nuclear Receptor Related Protein 1 (NURR1) (AID 2282985). Conditions: HepG2 Attagene TRANS reporter, mRNA readout. An outline of the steps: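 HepG2 / transient MRTU transfection / 24 h compound exposure / RT-PCR + CE fluorescence of reporter mRNA / gain-of-signal vs DMSO.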

Assay [13] deals with Transcriptional activator Myb (Homo sapiens) (UniProt P10242). As to the kind of experiment: ATG_Myb_CIS: Attagene CIS-FACTORIAL HepG2 Assay for human Myeloblastosis (Myb) Proto-Oncogene Transcription Factor (AID 2282986; active means hit-call score of the fitted dose curve at least 0.9, where 1 is the maximum; inactive means score below 0.9). Conditions: HepG2 Attagene CIS-FACTORIAL Myb reporter transcription; actives raise or lower the signal. The essentials: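 Reporter transcript levels, quantified by fluorescent RT-PCR and capillary electrophoresis, serve as the read-out. Transfected HepG2 cells carrying cis-promoter reporter units are dosed for 24 hours, and curves are fitted bidirectionally against DMSO controls.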
Transcriptional activator Myb (Homo sapiens), sequence (P10242 whole entry, looked up): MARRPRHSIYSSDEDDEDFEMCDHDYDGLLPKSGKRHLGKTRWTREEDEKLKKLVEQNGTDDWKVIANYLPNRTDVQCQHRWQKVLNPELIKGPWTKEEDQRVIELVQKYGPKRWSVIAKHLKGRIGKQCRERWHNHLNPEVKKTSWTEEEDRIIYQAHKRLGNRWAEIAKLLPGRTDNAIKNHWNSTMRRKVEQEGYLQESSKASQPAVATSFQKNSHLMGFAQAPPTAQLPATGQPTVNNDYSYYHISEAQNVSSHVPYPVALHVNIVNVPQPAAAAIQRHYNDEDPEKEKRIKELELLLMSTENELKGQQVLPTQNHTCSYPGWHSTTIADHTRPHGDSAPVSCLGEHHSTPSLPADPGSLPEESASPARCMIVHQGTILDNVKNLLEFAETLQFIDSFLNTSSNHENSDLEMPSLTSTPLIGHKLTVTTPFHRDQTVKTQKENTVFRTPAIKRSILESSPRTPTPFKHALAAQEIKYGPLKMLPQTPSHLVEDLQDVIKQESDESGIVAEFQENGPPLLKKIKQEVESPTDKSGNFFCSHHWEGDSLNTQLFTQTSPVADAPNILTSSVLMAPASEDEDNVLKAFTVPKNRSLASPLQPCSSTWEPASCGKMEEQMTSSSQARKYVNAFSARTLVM

For assay [14], the target named is Nuclear respiratory factor 1 (Homo sapiens) (UniProt Q16656). The assay can be described thus: ATG_NRF1_CIS: Attagene CIS-FACTORIAL HepG2 Assay for human Nuclear Respiratory Factor 1 (NRF1) Orphan Gene (AID 2282987; active means hit-call score of the fitted dose curve at least 0.9, where 1 is the maximum; inactive means score below 0.9). The following applies: HepG2 NRF1 cis-element reporter, Attagene multiplex; actives raise or lower the signal. The essentials:
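Multiplexed cis-reporter assay, HepG2 cells, 24 h treatment. Total RNA → oligo(dT) RT → PCR with reporter-specific primers → 6-FAM primer extension → HpaI cut → CE. Bidirectional fit vs DMSO.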

The nature of assay [15]: ATG_VDRE_CIS: Attagene CIS-FACTORIAL HepG2 Assay for human Vitamin D Receptor Element (VDRE) (AID 2282968; active means hit-call score of the fitted dose curve at least 0.9, where 1 is the maximum; inactive means score below 0.9). The following applies: HepG2 VDRE cis-reporter transcription, actives raise or lower the signal. The essentials:
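Cell-based multiplexed reporter format in human liver HepG2 cells, 24 h post-dose. Fluorescence from capillary electrophoresis of reporter cDNA gives the signal, with DMSO as negative control and baseline.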

A short description of assay [16]: ATG_M_19_TRANS: Attagene TRANS-FACTORIAL HepG2 Assay for M19 Transcription Factor (Internal Marker) (AID 2282974). Conditions: HepG2 Attagene TRANS-FACTORIAL M19 internal marker reporter. An outline of the steps: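 Fluorescence of 6-FAM-labelled reporter cDNA fragments, separated by capillary electrophoresis, served as the readout. These derived from HepG2 cells carrying transfected GAL4-UAS reporter units after 24 h dosing, with DMSO as negative control.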

Assay [17] can be described thus: ATG_GAL4_TRANS: Attagene TRANS-FACTORIAL HepG2 Assay for GAL4 (Internal Marker) (AID 2282976). Conditions: HepG2 Attagene TRANS GAL4 internal marker reporter. An outline of the steps:
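Liver HepG2 line bearing multiplexed GAL4-UAS reporter constructs; 24 h chemical treatment. Transcripts were quantified as fluorescent fragments on capillary electrophoresis after RT-PCR and HpaI cut, with activity fitted upward from DMSO.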

The target of assay [18] is Estrogen-related receptor gamma (Homo sapiens) (UniProt P62508). As to the kind of experiment: ATG_ERRg_TRANS: Attagene TRANS-FACTORIAL HepG2 Assay for human Estrogen-Related Receptor gamma (ERRg) (AID 2282977).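 Further: hits increase reporter signal over DMSO so potencies reflect activators.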 Conditions: HepG2 Attagene TRANS reporter, ERRg transactivation. The essentials:
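HepG2 cells transiently transfected with multiplexed GAL4-UAS reporter units and chimeric NR-Gal4 constructs were exposed to test chemicals for 24 h. Reporter mRNA was measured by RT-PCR, 6-FAM primer extension, HpaI digestion and capillary electrophoresis; gain-of-signal versus DMSO.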

Where “and” joins values, the source holds several entries; their conditions need not be identical. Equal entries are not always repeated. Records with an inconclusive call do not appear. More than one record can exist for a structure, and the calls need not agree. Calls of active or inactive are those of the source. How the source made its calls, unless noted: active means hit-call score of the fitted dose curve at least 0.9, where 1 is the maximum; inconclusive means response in the unintended direction; inactive means score below 0.9.

Oxysterols receptor LXR-alpha (Homo sapiens), sequence (Q13133 whole entry, looked up, the tested form may be a part): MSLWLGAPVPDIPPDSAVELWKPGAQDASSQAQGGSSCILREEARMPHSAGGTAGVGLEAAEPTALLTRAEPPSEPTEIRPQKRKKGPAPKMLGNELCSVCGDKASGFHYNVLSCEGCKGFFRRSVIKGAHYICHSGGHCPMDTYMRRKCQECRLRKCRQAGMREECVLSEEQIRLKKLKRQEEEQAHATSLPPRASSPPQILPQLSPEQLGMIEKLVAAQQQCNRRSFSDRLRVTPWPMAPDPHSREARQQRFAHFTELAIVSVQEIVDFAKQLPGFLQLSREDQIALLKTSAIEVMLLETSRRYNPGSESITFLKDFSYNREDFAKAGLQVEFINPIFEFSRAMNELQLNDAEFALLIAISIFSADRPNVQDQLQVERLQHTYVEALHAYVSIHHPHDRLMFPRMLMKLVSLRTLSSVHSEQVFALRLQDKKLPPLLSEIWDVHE
Oxysterols receptor LXR-beta (Homo sapiens), sequence (P55055 whole entry, looked up, the tested form may be a part): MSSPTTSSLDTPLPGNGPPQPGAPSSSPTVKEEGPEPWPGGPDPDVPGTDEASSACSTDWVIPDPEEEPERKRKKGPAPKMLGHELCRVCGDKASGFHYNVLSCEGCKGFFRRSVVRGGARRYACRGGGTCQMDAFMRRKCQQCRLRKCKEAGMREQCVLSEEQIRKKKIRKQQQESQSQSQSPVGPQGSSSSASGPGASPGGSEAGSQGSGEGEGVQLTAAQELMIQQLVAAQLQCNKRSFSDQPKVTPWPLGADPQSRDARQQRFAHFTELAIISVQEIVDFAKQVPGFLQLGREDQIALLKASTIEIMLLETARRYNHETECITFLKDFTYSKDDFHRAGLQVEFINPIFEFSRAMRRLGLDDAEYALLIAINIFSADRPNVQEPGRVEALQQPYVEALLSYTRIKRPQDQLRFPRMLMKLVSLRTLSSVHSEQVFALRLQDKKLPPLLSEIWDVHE
Nuclear respiratory factor 1 (Homo sapiens), sequence (Q16656 whole entry, looked up): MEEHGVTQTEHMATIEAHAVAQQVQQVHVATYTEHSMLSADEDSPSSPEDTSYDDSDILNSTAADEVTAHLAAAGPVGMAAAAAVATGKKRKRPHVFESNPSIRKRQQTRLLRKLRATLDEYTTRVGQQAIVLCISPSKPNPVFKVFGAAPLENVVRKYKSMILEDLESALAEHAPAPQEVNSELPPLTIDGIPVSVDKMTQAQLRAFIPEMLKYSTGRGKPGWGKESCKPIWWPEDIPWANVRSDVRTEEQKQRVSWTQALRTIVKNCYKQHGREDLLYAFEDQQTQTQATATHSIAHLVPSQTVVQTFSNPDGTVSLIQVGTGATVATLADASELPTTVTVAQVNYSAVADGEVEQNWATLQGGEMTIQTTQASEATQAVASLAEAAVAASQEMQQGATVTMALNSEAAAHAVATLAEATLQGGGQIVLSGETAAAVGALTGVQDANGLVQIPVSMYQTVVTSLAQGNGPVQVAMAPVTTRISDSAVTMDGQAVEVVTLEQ
Glucocorticoid receptor (Homo sapiens), sequence (P04150 whole entry, looked up, the tested form may be a part): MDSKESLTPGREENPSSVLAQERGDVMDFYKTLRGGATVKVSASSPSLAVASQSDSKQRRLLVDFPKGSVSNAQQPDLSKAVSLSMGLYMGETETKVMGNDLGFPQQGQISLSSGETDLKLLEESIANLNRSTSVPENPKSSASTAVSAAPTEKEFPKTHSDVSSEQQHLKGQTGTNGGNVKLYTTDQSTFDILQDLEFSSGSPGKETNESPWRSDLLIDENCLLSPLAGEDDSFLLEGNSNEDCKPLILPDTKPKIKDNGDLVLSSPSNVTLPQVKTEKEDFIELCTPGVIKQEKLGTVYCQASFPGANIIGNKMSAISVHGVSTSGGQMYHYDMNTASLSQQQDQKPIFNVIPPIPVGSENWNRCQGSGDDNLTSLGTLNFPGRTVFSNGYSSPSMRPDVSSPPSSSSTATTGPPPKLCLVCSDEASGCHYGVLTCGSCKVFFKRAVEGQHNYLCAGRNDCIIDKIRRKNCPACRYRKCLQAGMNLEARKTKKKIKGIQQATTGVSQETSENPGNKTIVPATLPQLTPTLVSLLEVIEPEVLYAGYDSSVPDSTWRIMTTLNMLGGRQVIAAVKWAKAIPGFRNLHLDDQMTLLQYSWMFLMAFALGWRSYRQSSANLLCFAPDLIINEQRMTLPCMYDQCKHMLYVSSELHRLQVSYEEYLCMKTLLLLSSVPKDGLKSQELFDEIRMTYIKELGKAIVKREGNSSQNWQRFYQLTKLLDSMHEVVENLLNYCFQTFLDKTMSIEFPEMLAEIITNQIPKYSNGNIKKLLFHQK
Nuclear receptor subfamily 4 group A member 2 (Homo sapiens), sequence (P43354 whole entry, looked up): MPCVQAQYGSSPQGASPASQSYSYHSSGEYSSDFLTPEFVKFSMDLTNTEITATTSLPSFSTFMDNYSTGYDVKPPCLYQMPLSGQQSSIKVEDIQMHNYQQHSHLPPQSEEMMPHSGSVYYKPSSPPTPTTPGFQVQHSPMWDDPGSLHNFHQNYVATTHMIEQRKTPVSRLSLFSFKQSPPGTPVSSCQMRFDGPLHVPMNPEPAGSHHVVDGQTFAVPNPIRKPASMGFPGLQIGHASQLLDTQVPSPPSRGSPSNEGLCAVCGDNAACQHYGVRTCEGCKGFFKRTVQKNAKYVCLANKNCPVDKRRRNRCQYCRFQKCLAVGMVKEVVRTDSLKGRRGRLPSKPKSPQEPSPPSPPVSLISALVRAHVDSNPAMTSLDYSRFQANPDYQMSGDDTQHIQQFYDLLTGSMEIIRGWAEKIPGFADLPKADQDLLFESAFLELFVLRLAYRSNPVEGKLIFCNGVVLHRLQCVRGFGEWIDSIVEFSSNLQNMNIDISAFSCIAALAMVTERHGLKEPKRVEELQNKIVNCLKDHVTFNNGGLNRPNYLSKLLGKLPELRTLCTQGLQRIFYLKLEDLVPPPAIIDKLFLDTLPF
Nuclear receptor subfamily 1 group I member 3 (Homo sapiens), sequence (Q14994 whole entry, looked up, the tested form may be a part): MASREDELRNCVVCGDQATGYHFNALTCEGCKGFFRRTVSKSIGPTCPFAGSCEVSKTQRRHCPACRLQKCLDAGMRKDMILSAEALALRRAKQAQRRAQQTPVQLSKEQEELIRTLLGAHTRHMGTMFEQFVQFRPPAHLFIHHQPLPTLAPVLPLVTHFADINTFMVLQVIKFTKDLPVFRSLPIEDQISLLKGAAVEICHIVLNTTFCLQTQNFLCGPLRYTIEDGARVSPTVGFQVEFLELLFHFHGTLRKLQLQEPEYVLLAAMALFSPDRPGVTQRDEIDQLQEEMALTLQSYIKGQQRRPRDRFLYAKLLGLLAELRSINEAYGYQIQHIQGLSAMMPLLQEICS
Estrogen-related receptor gamma (Homo sapiens), sequence (P62508 whole entry, looked up, the tested form may be a part): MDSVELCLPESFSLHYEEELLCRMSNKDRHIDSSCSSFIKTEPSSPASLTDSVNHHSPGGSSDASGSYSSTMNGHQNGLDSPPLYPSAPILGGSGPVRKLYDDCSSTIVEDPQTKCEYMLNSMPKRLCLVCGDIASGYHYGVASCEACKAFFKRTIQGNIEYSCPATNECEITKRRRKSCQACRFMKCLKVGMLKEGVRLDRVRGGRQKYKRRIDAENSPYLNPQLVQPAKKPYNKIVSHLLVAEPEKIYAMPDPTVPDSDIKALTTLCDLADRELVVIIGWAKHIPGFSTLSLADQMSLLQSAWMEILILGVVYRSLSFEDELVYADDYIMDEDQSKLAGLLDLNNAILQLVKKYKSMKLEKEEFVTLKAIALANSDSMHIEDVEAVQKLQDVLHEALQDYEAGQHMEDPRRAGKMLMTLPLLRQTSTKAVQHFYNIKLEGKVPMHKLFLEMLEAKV

Consider `NC(=NCCCCCCN=C(N)/N=C(\N)Nc1ccc(Cl)cc1)/N=C(\N)Nc1ccc(Cl)cc1`, for which the AC50 is 119 µM (active) in assay [1]; 0.0763 µM (active) in assay [2]; 25.3 µM (active) in assay [6]; 24.1 µM (active) in [8]; 25.7 µM (active) in assay [9]; 23.3 µM (active) in [10]. The AC50 in assay [13] is 18.3 µM (active) and 48.2 µM (active); in [14] it was 7.2 µM (active) and 38.6 µM (active). Further, the compound was classed as inactive in assay [1], in [2], in assay [3], in assay [4], in assay [5] and in assay [6]. Besides, the compound was classed as inactive in assay [7], in assay [8], in assay [9], in assay [10], in assay [11] and in assay [12]. In addition, the outcome in [13] and in assay [14] was inactive.

On to `CCC(C)c1ccccc1O` (centres undefined), for which the call in [1], in assay [2], in [15], in assay [3], in assay [5] and in assay [16] was inactive. The result in assay [17], in assay [18], in assay [6], in [10], in assay [12] and in [13] was inactive. Moreover, the result in [14] was inactive. In assay [15], the AC50 was 74.6 µM (active).

As for `O=C1OC2(c3ccccc31)c1cc(I)c(O)c(I)c1Oc1c2cc(I)c(O)c1I`, the call in assay [1], in [2], in [3], in assay [5], in assay [16] and in assay [17] was inactive. For the same compound, the outcome in [18], in assay [7], in [8], in assay [9], in assay [10] and in assay [11] was inactive. Besides, the compound was classed as inactive in assay [12], in assay [13] and in assay [14]. The AC50 was 93.8 µM (active) in assay [2]; 20.4 µM (active) and 23.8 µM (active) and 22 µM (active) in assay [15]; 25.4 µM (active) in assay [12].

For the origin of these results see PubChem BioAssay (EPA / NIEHS).
